NR3A LBD binder: modulates the human NR3A ligand-binding domain | NR3A LBD differential scanning fluorimetry, Tm shift; 0% = protein alone, 100% = glycine-bound protein | Tm shift relative to glycine control, % at 25 µM | 340,000 tested, 2.5% active | AID 1259313;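 active = melting temperature shift of at least 10% of the positive control shift, at one fixed dose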
AI-2 QS mod: modulators of Vibrio harveyi AI-2 quorum sensing system | Vibrio harveyi JMH597 AI-2 luminescence/OD600 ratio, 9 h; active compounds read low; strain lacks LuxN and CqsS sensors; 0 = neutral-control median | activity change, % at 7.5 µM | 300,000 tested, 0.4% active | AID 2094; in the data active = activity change below about -75%, passing the limit was not always enough;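 also: luminescence divided by OD600 gain over 9 h not by final OD600 alone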
SUMO Mot1 rescue: inhibitors of SUMOylation pathway: yeast Mot1-301 growth rescue; S. cerevisiae Mot1-301 growth rescue, ATP luminescence, 38.5C; percent above DMSO median, 100 means doubled; growth rescue, % at 18.8 µM; 320,000 tested, 1% active; AID 2716;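 active = every valid replicate shows activation above 250% relative to neutral control wells; inactive = the rest, any valid replicate at or below 250%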;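 also: OY570 slx delta 5 strain wells were the positive control but not used for scaling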
NTR1 agonist: NTR1 (human) agonism; 330,000 tested, 0.17% active; activation, % at 20 µM; P30989; NTR1-U2OS beta-arrestin-GFP spot imaging, agonist mode; AID 493036;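 active = activation at or above 40% of the spot to cytoplasm intensity ratio, with at least 20 cells analyzed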;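 also: 0% = DMSO without peptide and 100% = 100 nM NTR1 peptide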
Target sequence (P30989 whole entry, looked up): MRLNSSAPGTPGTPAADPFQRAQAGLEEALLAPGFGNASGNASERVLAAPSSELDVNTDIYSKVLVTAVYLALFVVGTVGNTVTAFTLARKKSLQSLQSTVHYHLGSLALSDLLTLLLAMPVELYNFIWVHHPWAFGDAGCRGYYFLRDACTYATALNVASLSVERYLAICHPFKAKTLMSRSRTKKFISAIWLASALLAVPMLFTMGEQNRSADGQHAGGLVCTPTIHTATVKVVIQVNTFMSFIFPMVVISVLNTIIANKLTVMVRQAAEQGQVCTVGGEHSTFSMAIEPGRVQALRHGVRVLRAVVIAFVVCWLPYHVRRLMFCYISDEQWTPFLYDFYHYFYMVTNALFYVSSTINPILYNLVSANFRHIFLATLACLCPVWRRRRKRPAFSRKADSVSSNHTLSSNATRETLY
AHR act: activators of human aryl hydrocarbon receptor; P35869; activation, % at 5 µM; AHR-responsive luciferase reporter cells, luminescence; 320,000 tested, 2.5% active; in the data active = activation above about 47%;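 also: 0% = vehicle wells and 100% = reference agonist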
H9c2 protect: protects H9c2 cardiomyocytes from peroxide injury; H2O2 injury protection, ATPLite, 2 h; protection from H2O2 cell death, % at 20 µM; 360,000 tested, 0.63% active; AID 588492;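 active = compounds giving at least 50% protection of heart cells from peroxide-induced death in the single-dose screen, raw or plate-pattern-corrected value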;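 also: 0% = DMSO wells with peroxide and 100% = DMSO wells without peroxide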
AHR act confirm: human AHR activation, confirmation. shares compounds with AHR act. human cells, AHR-responsive luciferase reporter, luminescence. activation, % at 9 µM. 2,300 tested, 87% active; in the data active = activation above about 49%;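 also: HepG2 hepatoma cells carrying a DRE-driven firefly luciferase reporter; 0% = vehicle wells and 100% = reference agonist wells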
PXR act counter: activates human PXR in AHR activator counter-screen. activation, % at 11.6 µM. shares compounds with AHR act. AID 434939. cell-based PXR reporter, luciferase luminescence. 2,300 tested, 88% active; in the data active = activation above about 11%;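 also: human hepatoma DPX-2 cells expressing full-length human PXR; 0% = DMSO and 100% = reference agonist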
* hit, by the source's call; nt = no result shown. An excerpt weighted towards active compounds, which were near 6.2% of everything screened.

SMILES | NR3A LBD binder | AI-2 QS mod | SUMO Mot1 rescue | NTR1 agonist | AHR act | H9c2 protect | AHR act confirm | PXR act counter
COc1ccc(S(=O)(=O)N(C)C[C@H]2OCc3cn(nn3)CCCC(=O)N([C@@H](C)CO)C[C@@H]2C)cc1 | nt | nt | nt | nt | nt | 4.7 | nt | nt
Cc1ccc2nc(NC(=O)CN(C)S(=O)(=O)c3ccc(Br)s3)sc2c1 | 9.5 | 54.6 | 24.4 | 7.1 | 16.1 | -18.0 | nt | nt
COCCCn1nnnc1SCC(=O)Nc1nc2ccccc2s1 | -3.2 | 27.6 | 24.2 | 0.3 | 112.3* | -5.6 | 101.4* | 61.5*
CC(=O)OC(C(=O)Nc1nccs1)c1ccccc1 (stereo not given) | 2.2 | 3.9 | 3.7 | -0.7 | -0.1 | 4.6 | nt | nt
CN=C(Nc1ccc(Cl)cc1)c1cccc(C(F)(F)F)c1 | 0.4 | 11.4 | 35.9 | -0.7 | 83.7* | -8.7 | 89.0* | 55.6*
Cc1ccc(S(=O)(=O)N(C)CCN(C)S(=O)(=O)c2ccc(C)cc2)cc1 | 0.6 | nt | nt | nt | nt | -10.0 | nt | nt
CCOC(=O)c1c(C)[nH]c(C)c1C(=O)CSc1nc2ccccc2n1CCC#N | 4.8 | 14.6 | -14.5 | 0.3 | 99.3* | 18.8 | 4.7 | 78.6*
Nc1ccc(Br)c2c1C(=O)c1ccccc1C2=O | -3.2 | 17.1 | -8.3 | -1.5 | 95.3* | nt | 57.8* | 16.4*
CC1CN(C(=O)CSc2nnc(-c3cccs3)n2N)CC(C)O1 (stereo not given) | -1.2 | nt | -1.3 | -0.7 | 1.7 | 11.8 | nt | nt
COc1cc2c(cc1OC)C(c1ccc3c(c1)Cc1ccccc1-3)OC(=O)C2 (stereo not given) | nt | nt | nt | nt | nt | 0.2 | nt | nt
O=C(Nc1ccccc1N1CCCC1)c1cccc(F)c1 | 0.2 | 6.7 | 3.6 | -0.7 | 3.1 | 3.3 | nt | nt
CC(C)(C)CC(C)(C)c1ccc(O)c(CN2CCN(CCC#N)CC2)c1 | 0.0 | 18.5 | 44.7 | 0.2 | 6.0 | -0.2 | nt | nt
O=C(CN1C(=O)NC2(CCCCCC2)C1=O)c1cccs1 | -0.1 | nt | -6.0 | 3.1 | 1.4 | 4.2 | nt | nt
COc1ccc2nc(NC(=O)CSc3n[nH]c(N)n3)sc2c1 | nt | 2.5 | 21.2 | 0.5 | 93.6* | -16.5 | 108.3* | 21.5*
Cc1[nH]c2ccccc2c1C(=O)/C=C/c1ccccc1Cl | 27.2* | -2.4 | -11.4 | 2.6 | 147.1* | -2.2 | 122.9* | 71.7*
Cc1ccc(CNC(=O)CCCc2ccccc2)cc1 | 0.5 | 8.5 | 8.5 | -0.3 | 3.5 | 8.5 | nt | nt
O=C(Nc1nc2ccc(F)cc2s1)c1cccs1 | 16.4* | 17.5 | 3.5 | -3.0 | 98.9* | -9.3 | 136.0* | 8.9
COc1ccc([C@@H]2C[C@H]3[C@@H](CN2S(=O)(=O)c2ccccc2)C(=O)C[C@@H](c2ccc(C)cc2)N3S(=O)(=O)c2ccc(C)cc2)cc1 | nt | nt | nt | nt | nt | -11.7 | nt | nt
O=C(OCc1cc(=O)n2ccsc2n1)c1ccccc1NCCO | -1.0 | nt | -3.7 | -1.3 | 79.4* | 26.5 | 78.8* | 5.5
COc1cccc(C(=O)NCC(=O)N/N=C/c2cn[nH]c2-c2ccccc2)c1 | 0.5 | 28.2 | -4.4 | 1.9 | 19.0 | 6.5 | nt | nt
O=C(CCn1cccn1)Nc1ccc2c(c1)OCCO2 | 1.7 | 6.5 | -4.3 | 1.1 | 11.1 | 3.6 | nt | nt
O=C(COC(=O)c1c(F)cccc1F)Nc1cccc(S(=O)(=O)N2CCCCC2)c1 | nt | nt | nt | nt | nt | -7.6 | nt | nt
CCCCN(c1ccccc1)S(=O)(=O)c1cccc(C(=O)Nc2c(C)n(C)n(-c3ccccc3)c2=O)c1 | -1.3 | nt | nt | nt | nt | -3.6 | nt | nt
O=C(N/N=C/c1cn(Cc2ccccc2)c2ccccc12)c1cccnc1 | -12.8 | 14.8 | -28.1 | 2.6 | 85.9* | -8.0 | -8.5 | -3.3
Fc1ccc(N/N=C2/CC(c3ccccc3)Oc3ccccc32)c(F)c1 (stereo not given) | -3.8 | 2.9 | -18.3 | -1.7 | 97.6* | -4.9 | 89.9* | 26.2*
SMILES | NR3A LBD binder | AI-2 QS mod | SUMO Mot1 rescue | NTR1 agonist | AHR act | H9c2 protect | AHR act confirm | PXR act counter
Cc1cccc2nc(C(=O)Nc3cc(Cl)ccc3-n3cncn3)cn12 | -2.6 | nt | -12.3 | 0.9 | 87.7* | 27.3 | 87.6* | 30.3*
COc1ccc(C(=O)Nc2cc(OC)c(NC(=O)c3ccco3)cc2OC)cc1 | -35.2 | 12.1 | 1.4 | 1.4 | 82.3* | 43.0 | 110.0* | nt
Nc1ccc2nc(-c3ccc(Cl)cc3)[nH]c2c1 | 1.1 | 14.7 | -16.8 | 0.6 | 167.3* | -14.7 | 110.6* | 32.8*
Cc1cc(S(=O)(=O)c2ccc(Cl)cc2)nc(S(=O)(=O)c2ccc(Cl)cc2)c1C#N | nt | nt | nt | nt | nt | -12.1 | nt | nt
O=C(O)c1cc(N/N=C/c2ccc(-c3ccccc3)cc2)ccc1Cl | -2.7 | 26.8 | 129.8 | nt | nt | 1.2 | nt | nt
COc1ccc(OC)c(NC(=O)COC(=O)CCc2ccc(S(=O)(=O)N3CCOCC3)cc2)c1 | 0.5 | nt | -5.8 | 0.3 | 0.1 | -0.5 | nt | nt
Cc1ncc(CO)n1Cc1ccc(Cl)cc1 | nt | nt | nt | nt | nt | 1.8 | nt | nt
Cc1ccc(C#N)c(SCCN2CCCCC2)n1 | 0.6 | 17.2 | -4.3 | -0.2 | nt | 5.6 | nt | nt
COc1ccccc1CNC(=O)C/C(C)=N/NC(=O)COc1ccc(C)cc1Br | 0.2 | 10.1 | 168.1 | 1.4 | 0.9 | 12.8 | nt | nt
COc1ccc(-c2nn(C)c3sc(C(=O)NCc4ccco4)cc23)cc1OC | 2.1 | 8.3 | 192.0 | -1.9 | 134.5* | 10.5 | 111.6* | 34.9*
Cc1cc(C)c2nc(SCC(=O)N3CC(=O)Nc4ccccc43)c(C#N)cc2c1 | -4.9 | 11.7 | -0.5 | 1.5 | 91.8* | -0.8 | 76.1* | 77.0*
O=C(CN1C(=O)NC2(CCc3ccccc32)C1=O)Nc1ccc(Cl)cc1F (stereo not given) | nt | nt | nt | nt | nt | -1.0 | nt | nt
c1ccc(Nc2nc(-c3cccs3)cs2)nc1 | -1.3 | 1.1 | 69.9 | 2.8 | 117.3* | -32.5 | 154.6* | 23.2*
Cc1ccc(C2Nc3ccccc3-c3nc4ccccc4n32)o1 (stereo not given) | -0.9 | 13.8 | -4.1 | 2.4 | 116.1* | -6.8 | 73.7* | 53.3*
C/C(CC(=O)Nc1cc(Cl)ccc1Cl)=N\NC(N)=S | -0.4 | 21.7 | 0.3 | -2.9 | 83.7* | -12.0 | 1.6 | 14.4*
O=C(Nc1ccccn1)c1ccc2ccccc2c1O | -10.4 | 6.9 | 3.3 | 1.9 | 151.0* | -3.7 | 151.8* | 16.2*
O=C1c2ccccc2C(O)(c2ncc[nH]2)N1CCc1ccccc1 (stereo not given) | 0.1 | -0.5 | 1.4 | -0.6 | 97.5* | 3.4 | 105.3* | 24.2*
CC(C)(C)c1cc[n+](/C(C(=S)Nc2ccccc2F)=C(/[O-])c2ccc3c(c2)OCCO3)cc1 | 0.1 | 39.6 | 0.3 | -0.7 | 8.3 | -2.5 | nt | nt
COC(=O)[C@H](C(C)C)N(Cc1ccccc1)S(=O)(=O)CCNC1CCCC1 | 0.2 | nt | nt | 0.2 | nt | -2.5 | nt | nt
O=C(CCc1nc2ccccc2c(=O)[nH]1)Nc1ccccc1N1CCCCC1 | nt | nt | nt | nt | nt | 34.2 | nt | nt

Screens: PubChem, several laboratories
